Test results published in PubChem BioAssay AID588850 (Sanford-Burnham Center for Chemical Genomics, 2011).
Where “and” joins values, the source holds several entries; their conditions need not be identical. Equal entries are not always repeated. About 3,100 (0.86%) of roughly 360,000 compounds were called active. This is one part of a sample in which actives are shown more often than they occur. Values without a mark were called inactive.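 Rule for the calls: active = at least 50% inhibition at 5 µM, scaled per plate between neutral and stimulator controls; inactive = the rest.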

test: NF-kB reporter blockers in CF airway cells – cell-based, GFP fluorescence, uHTS, primary screen (AID 588850); details: KKLEB NF-kB-GFP reporter, PAF-induced, GFP fluorescence overnight; at 5 µM; active compounds read high;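 note: PAF is a Pseudomonas aeruginosa culture filtrate used as stimulus; plate controls were PAF-stimulated DMSO wells for no effect and unstimulated DMSO wells for full effect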

SMILES	inhibition
COc1ccc(N2CCN(S(=O)(=O)CCNC(=O)C34CC5CC(CC(C5)C3)C4)CC2)cc1	-0.5%
CCOC(=O)C1(CCOC)CCN(Cc2cc3ccccc3s2)CC1	11.7%
c1ccc(C(=NNc2nc3ccccc3s2)c2ccccn2)cc1	-25.7%
Cc1nn(C(C)C(=O)N2CCOCC2)c(=O)c2nn(-c3ccccc3)c(C)c12 (configuration not stated)	1.5%
Cc1c(Cl)cccc1NC(=O)Nc1ccc(C(=O)N2CCCC2)cc1	3.8%
N#Cc1c(N)nc2c3c(sc(=N)c2c1N)NC(=O)CC3c1ccccc1Cl (configuration not stated)	-8.3%
CN(C)CCN1CCN(c2cc(-c3cccc(Cl)c3)nc3ccnn23)CC1	7.8%
COc1cccc(/C=N/Nc2cc(C)nc(-c3ccccc3O)n2)c1O	89.8% (active)
NS(=O)(=O)c1ccc(N=Cc2ccc(Br)s2)cc1	2.4%
Cc1nc(N2CCC(C)CC2)c2c(C)c(C(=O)Nc3cc(F)ccc3C)sc2n1	27.1%
Cc1ccc(CCC(=O)Nc2ncc(Cc3cc(Cl)ccc3Cl)s2)o1	64% (active)
N#Cc1cccc(NC(=O)COC(=O)c2ccccc2C(=O)c2ccc(Cl)c([N+](=O)[O-])c2)c1	86.9% (active)
CC(=O)N1CCC(C(=O)OCc2ccc(Cl)cc2)(c2ccccc2)CC1	-6.8%
CCN(C(=O)c1ccc(Br)cc1)c1ccccc1	21.8%
O=C(O)CCc1nc2cc(Cl)ccc2n(Cc2ccccc2)c1=O	2.1%
Cn1cnnc1SCC(=O)Nc1ccc(N2CCOCC2)cc1	-8.2%
CC(C)c1ccc2c(c1)c(SC(C)(C)C)c(CC(C)(C)C(=O)O)n2Cc1ccc(Cl)cc1	63.4% (active)
CCOC(=O)N1CCC(Nc2c(NCCCN3CCN(c4ccc(OC)cc4)CC3)c(=O)c2=O)CC1	-6.5%
Cc1cc(C)nc(S/C=C/C(=O)c2ccccc2)n1	71.8% (active)
CC(=O)c1ccc(-c2cnc3c(NC=O)cc(-c4cccc(NS(C)(=O)=O)c4)cn23)cc1	74.7% (active)
O=C(c1ccccc1)N1CCN(C(=O)c2cc3nc(-c4ccccc4)cc(C(F)(F)F)n3n2)CC1	-4.4%
O=C(NC1=CC(=O)c2ccccc2C1=O)c1ccccc1	84.9% (active)
CC(C)c1nc(SCC(=O)NC(=O)NC(C)(C)C)n[nH]1	-0.6%

SMILES	inhibition
CC(=O)c1cccc(-c2cnc3c(NC=O)cc(-c4ccc(N(C)C)cc4)cn23)c1	29.8%
COc1ccc(/C=C/C(=O)c2c(O)cc(OC)cc2OC)cc1	-12.9%
CCC1=C(OC(=O)N(CC)CC)N2C(=O)OC(=NCC3CC3)[C@]2(C)[C@H]2C1=CC[C@H]1C(=O)N(CC(=O)OC)C(=O)[C@H]12	7.9%
CC(=O)OCC(=O)C1(O)CCC2C3CC(C)C4=CC(=O)CCC4(C)C3C(O)CC21C (configuration not stated)	73% (active)
Cc1cc(Br)ccc1NC(=O)CN(C)C(=O)CN1C(=O)NC2(CCCC2)C1=O	-8.9%
C=CCN1C(=O)C(Cc2ccc(OCC)cc2)SC1=Nc1ccc(C(=O)O)cc1 (configuration not stated)	4.1%
CN(CC(=O)NCCc1ccccn1)S(=O)(=O)c1ccc(Cl)cc1	-8%
CC(C)Cc1oc(C(=O)O)cc1CN	0.9%
CC(=O)c1cccc(-c2cnc3c(NC=O)cc(-c4cccc(C(=O)N(C)C)c4)cn23)c1	0.7%
CC(C[N+](C)(C)C)OC(N)=O (configuration not stated)	3.2%
Cc1ccc(Cc2cnc(N)s2)o1	4.4%
CC1(C(=O)NS(=O)(=O)c2ccccc2)CCN1C(=O)c1ccccc1 (configuration not stated)	-17.7%
COc1cccc2sc(N(CCCN(C)C)C(=O)CCS(=O)(=O)c3ccccc3)nc12	88.4% (active)
CSCC[C@H](NC(=O)NC1CCCC1)C(=O)O	-10.3%
O=C(Nn1cc(C(=O)N2CCN(c3ccccc3F)CC2)c2ccccc2c1=O)c1cnccn1	-8.3%
NC(=O)C[n+]1cccc(C(N)=O)c1	0.4%
C#Cc1cc(N2CCN(C(=O)c3ccoc3)CC2)n2nc(-c3cccc(Cl)c3)cc2n1	64.7% (active)
CN(C(=O)CCN1C(=O)/C(=C/c2ccccc2F)SC1=S)C1CCS(=O)(=O)C1 (configuration not stated)	-14.9%
COc1ccc(-c2[nH]ncc2CN(C)Cc2cccnc2)c(F)c1	14.6%
Cc1ccc(OC(=O)c2cncc(Br)c2)c(C)c1	1.1%
CC(=O)N(CN1C(=O)C2CC=CCC2C1=O)c1cccc(Cl)c1 (configuration not stated)	-5.3%
COc1ccc2c(c1OC)C(=O)OC2Nc1nc(-c2ccccc2)cs1 (configuration not stated)	88.8% (active)
O=C(Nc1cc(S(=O)(=O)N2CCCCC2)ccc1Cl)C1COc2ccccc2O1 (configuration not stated)	24.5%

SMILES	inhibition
C=CCNC(=S)NNc1ncnc2sc3c(c12)CC(C)(C)OC3	-2%
CC(=O)N1CCN(CC(=O)Nc2ccc(SC(F)F)cc2)CC1	5.2%
C[C@@H]1Cn2cnc(C(=O)Nc3ccc(CNC(=O)OC(C)(C)C)cc3)c2C(=O)N1	-14.7%
Nc1nnc(C2CCCC2)s1	0%
Cc1cc(-c2n[nH]c(=S)n2/N=C/C(Br)=C/c2ccccc2)n[nH]1	87.5% (active)
CC(Sc1nncn1C)C(=O)Nc1ccccc1-c1ccccc1 (configuration not stated)	-12.2%
COc1ccccc1C(=O)Nc1cccc(C(=O)N2CCOCC2)c1	-3.8%
CC(Oc1ccc2c(-c3ccccc3)cc(=O)oc2c1)C(=O)NC(Cc1c[nH]c2ccccc12)C(=O)O (configuration not stated)	-11.2%
CC1(C(=O)O)CCN1C(=O)/C=C/c1ccccc1 (configuration not stated)	11.9%
Nc1nonc1-n1nnc(C(=O)N/N=C/C2CCCCC2)c1-c1ccccc1	3.7%
Cc1cc(C(=O)CCC(=O)NNC(=O)c2ccccc2O)c(C)s1	-22%
CCc1cc(-c2nnn(CCC3COCCO3)c2CC)ccc1-c1cn(Cc2ccc3ccccc3c2)nn1 (configuration not stated)	19.3%
CCn1c(SCC(=O)Nc2ccccc2F)nc2c(c1=O)SC(C)C2 (configuration not stated)	6.5%
COc1cc(C=C(OC(C)=O)c2ccc3c(c2)OCO3)cc(OC)c1OC	-22.3%
CCOc1ccc(S(=O)(=O)NCCC(=O)NNC(=O)c2ccc(F)cc2)cc1	9.6%
Clc1ccc(Cn2ncc3c(NCc4cccnc4)ncnc32)cc1	-7.9%
Cn1c(SCC(=O)NC2CCCCC2)nnc1-c1ccc(N)cc1	3.7%
CCC(C)[C@H]1COCCS(=O)(=O)N1Cc1ccc(C)cc1 (some centres not stated)	-9.6%
COc1cccc(NC(=S)N(Cc2ccc(C)cc2)Cc2ccccn2)c1	-2.3%
CC(C#N)(NC(=O)CN1CCN(S(=O)(=O)c2cc(C(F)(F)F)ccc2Cl)CC1)C1CC1 (configuration not stated)	17.9%
C[C@]12C=CC(=O)C=C1CC[C@@H]1[C@@H]2C(=O)C[C@@]2(C)[C@H]1CC[C@]2(O)C(=O)CO	21.5% and 6.7%
CC(C)(C)C(=O)CCN1C(=O)C2(OCCO2)c2ccccc21	-2.6%
Cc1cccc(NC(=O)c2ccc([N+](=O)[O-])o2)c1	59.4% (active)

SMILES	inhibition
CCC(=O)N1CCC(C)(C(=O)Nc2cc(OC)c(OC)c(OC)c2)C1 (configuration not stated)	13.9%
CC1CCCCC1NC(=O)Cn1cnc2c1c(=O)n(C)c(=O)n2C (configuration not stated)	3.3%
Cc1ccc(S(=O)(=O)N2CCCC2CO)cc1 (configuration not stated)	-11%
NCCCCC(C(=O)O)N(C(=O)OCc1ccccc1)C(=O)OCc1ccccc1 (configuration not stated)	1.1%
COc1ccc(C(C(=O)NCc2ccccc2)N(Cc2cccs2)C(=O)c2cnccn2)cc1 (configuration not stated)	-3.9%
Nc1[nH][nH]c(=O)c1N=Nc1ccc2c(c1)OCO2	-6.6%
Cc1ccc(CNC(=O)c2ccc(CS(=O)Cc3cccc(Cl)c3)o2)cc1 (configuration not stated)	1.3%
Cc1cccc(C)c1Cn1c(C)c(C(=O)NCc2cccc(Cl)c2)sc1=O	10.9%
CC(=O)OC(C)C[N+](C)(C)C (configuration not stated)	80.7% (active)
CN(CC(=O)O)S(=O)(=O)c1ccc2oc3ccccc3c2c1	-19.3%
C[C@@H]1C[C@@H]2O[C@H]2/C=C\C=C\C(=O)Cc2c(Cl)c(O)cc(O)c2C(=O)O1	60.3% (active)
Cc1ccnc(NS(=O)(=O)c2ccc(NC(=O)c3oc4ccc(F)cc4c3C)cc2)n1	8.7%
CCOc1ccc2[nH]c(=O)c(CN(CCCO)S(=O)(=O)c3ccc(F)cc3)cc2c1	2.3%
CCNC(=O)CC1C(=O)N(c2ccc(F)cc2)C(=O)N1Cc1cccs1 (configuration not stated)	-17.2%
COc1ccc(-c2cn[nH]c2-c2ccc(OC)cc2)cc1	88% (active)
O=C(Nc1ccncc1)c1c(F)cccc1F	81.6% (active)
CCCN1C(=O)C(Cc2nc3ccccc3c(=O)n2-c2ccccc2)c2cc(C)ccc21 (configuration not stated)	-39%
NC(=O)COc1ccccc1C(=O)NC12CC3CC(CC(C3)C1)C2	3.5%
O=C(NC1CCN(C(=S)NCc2ccco2)CC1)c1ccc(F)cc1	-0.1%
OC[C@@H]1CN(C2CCCC2)C[C@H](n2cnc3c(NC4CCC4)ncnc32)O1	6.2%
O=C(c1cnn(-c2ccc(Cl)cc2)c1)c1ccccc1O	-14.6%
c1nnc2c3c4c(sc3ncn12)CCC4	59% (active)
Cc1ccsc1C(=O)NC1CCCCC1C (configuration not stated)	6.2%
